Each structure is given as a SMILES string. Out of some 13,000 compounds screened, about 3,200 (25%) showed an effect of 50% or more. The list shows a part of the results.

The source of these data is PMC4552634, “A New Set of Chemical Starting Points with Plasmodium falciparum Transmission-Blocking Potential for Antimalarial Drug Discovery” (PLoS ONE, 2015).

The test concerns P. falciparum stage V gametocytes. Set-up: BacTiter-Glo ATP luminescence viability of purified stage V gametocytes in 384-well plates, per cent inhibition versus DMSO. The following applies: 48 h, 5 µM; inhibitor.
For orientation: % Inhibition means the change of the read-out against control, counted positive when it falls. As to `Cc1cc(CNCCCCCCNCc2cccc([N+](=O)[O-])c2)ccc1O` [TCMDC-140413], the “% Inhibition” value was 32.63%.
To `CC(C)CNCc1cccc(-c2cccc(CN(CCCN3CCN(C)CC3)C(=O)Nc3ccccc3)c2)c1` [TCMDC-140593] belongs 80.6%; to `O=C(Nc1ccncc1)Nc1ccc2c(c1)CCN(C1CCC1)CC2` [TCMDC-135949], 33.65%.
Next, `COCCNCc1cccc(-c2ccc(CN(C(=O)Nc3ccccc3)C3CCN(Cc4ccccc4)CC3)cc2)c1` [TCMDC-140599]: 105.4%; `Cn1nc(-c2ccc(NC(=O)Nc3cc(C(F)(F)F)ccc3F)cc2)c2cnc(NCCc3cnc[nH]3)nc21` [TCMDC-141621]: 12.4%.
As to `CCOC(=O)c1[nH]c(-c2ccccc2)nc1-n1nc(C)cc1C` [TCMDC-131622], the “% Inhibition” value is -5.185%.
As to `COC(=O)c1cccc(CNCc2ccc(-c3ccc(-c4nc5ccccc5[nH]4)s3)cc2)c1.O=C(O)C(F)(F)F` [TCMDC-132945], the “% Inhibition” value is -1.704%.
Turning to `CCCCC1=CC2C(=O)C(C(=O)OC)=CN=C2C=C1OCc1ccccc1` (stereo not drawn) [TCMDC-137492], the “% Inhibition” value came out at 62.56%.
With `COc1ccc(-c2ccc(CNC3Cc4ccccc4C3)cc2)cc1S(=O)(=O)NCCN1CCCC1` [TCMDC-132472], the “% Inhibition” value stood at 95.39%.
On to `CCC[C@@H]([C@@H](CC(C)C)C(=O)N[C@@H](CCCN=C(N)NS(C)(=O)=O)C(=O)Nc1nccs1)N(O)C=O` [TCMDC-138171], for which the “% Inhibition” value is given as -40.24%.
As to `O=[N+]([O-])c1ccc2c(c1)c1ccccc1n2Cc1ccccc1O` [TCMDC-124344], the “% Inhibition” value was 66.38%.
To `O=C(Nc1cccc(-c2cccc(CN3CCCC3)c2)c1)c1cccc(Cl)c1` [TCMDC-132659] belongs 85.38%.
For `Oc1ccc(CN2CCC(N3CCN(CCc4ccccc4)CC3)C(O)C2)cc1Cl` (stereo not shown) [TCMDC-124627], the “% Inhibition” value is 21.13%.
`O=C(Nc1ccc(C(F)(F)F)cc1)c1cccc(S(=O)(=O)NCC2CCCN(CC3CCCCC3)C2)c1` (stereo not shown) [TCMDC-133673]: the “% Inhibition” value is -19.66%.
Next, `Cc1ccc2c(c1)C1(CC(=O)N(CCc3scnc3C)C1=O)C(=O)N2Cc1ccccc1` (stereo not shown) [TCMDC-136702]: 3.881%.
Consider `c1ccc(CCNc2ccnc(Nc3ccc4cn[nH]c4c3)n2)cc1` [TCMDC-136880], for which the “% Inhibition” value is on record as 16.88%.
On to `CCCCCCn1c2c(c(=N)c3c1CCC3)CCCC2` [TCMDC-124215], for which the “% Inhibition” value is listed as 19.97%.
Turning to `Cc1[nH]c(C)c(-c2ccc(OCc3ccc(OC(F)(F)F)cc3)nc2)c(=O)c1Br` [TCMDC-135254], the “% Inhibition” value was 45.17%.
Turning to `O=C(/C=C/c1ccc(Cl)cc1)NCCCCCN1CCCC(C(=O)Nc2cccc(Cl)c2)C1` (stereo not shown) [TCMDC-136121], the “% Inhibition” value was 90.21%.
As to `COC1CCC(C(=O)Nc2ccc(-c3cccc(-c4nc5ccc(C(F)(F)F)cc5[nH]4)c3)cc2)CC1` (stereo not shown) [TCMDC-136858], the “% Inhibition” value turned out to be -5.175%.
Next, `c1ccc(COc2ccc(Nc3ncnc4cnc(-c5ccc(CN6CCCCC6)o5)cc34)cc2)cc1` [TCMDC-137775]: -26.66%.
With `CN(C)CCOc1cc(NC(=O)Nc2ccc(Oc3ccccc3)cc2)ccc1I` [TCMDC-139113], the “% Inhibition” value is -27.54%.
For the compound `COC(=O)c1cc(/C(C)=N/Nc2nc3ccccc3[nH]2)ccc1O` [TCMDC-139075], the “% Inhibition” value is -14.17%.
As for `COC(=O)C(=C(C)C)N1C(=O)[C@@H](NC(=O)OCc2ccccc2)[C@H]1SS[C@@H]1[C@H](NC(=O)OCc2ccccc2)C(=O)N1C(C(=O)OC)=C(C)C` [TCMDC-132119], the “% Inhibition” value worked out at 84.32%.
Regarding `Cn1cc(-c2ccccc2C(=O)O)c(=O)c2cc(Cl)ccc21` [TCMDC-123861], the “% Inhibition” value is 6.577%.
With `COc1cccc(CNC(=O)[C@H]2CNCCN2C(=O)CCCc2ccccc2)c1` [TCMDC-141271], the “% Inhibition” value was 37.6%.
For the compound `CC(C)CCN1CCCN(Cc2cccc(C(=O)Nc3ccc(C(C)(C)C)cc3)c2)CC1` [TCMDC-136605], the “% Inhibition” value is on record as -26.48%.
To `Cc1c(S(=O)(=O)Nc2ccc3nccc(N4CCN[C@H](C)C4)c3c2)sc2ccc(Cl)cc12` [TCMDC-139483] belongs -5.538%.
In the case of `NC(=O)c1ccc(NCC(=O)Nc2cccc(-c3cccc(-c4nc5ccccc5[nH]4)c3)c2)cc1` [TCMDC-132162], the “% Inhibition” value turned out to be 2.725%.
For `O=C(CC1NC(=O)c2ccccc21)Nc1ccc(-c2cccc(-c3nc4ccc(C(F)(F)F)cc4[nH]3)c2)cc1` (stereo not drawn) [TCMDC-137092], the “% Inhibition” value is recorded as -11.47%.
Turning to `O=C(Nc1cccc(CN2CCCN(Cc3cccnc3)CC2)c1)c1cc2ccccc2s1` [TCMDC-141868], the “% Inhibition” value was determined as 50.41%.
As for `CCCCCCNC(=O)C1Cc2c([nH]c3cc(Cl)ccc23)C2(CCN(Cc3ccccc3)CC2)N1` (stereo not shown) [TCMDC-141296], the “% Inhibition” value amounted to 89.1%.
With `COc1ccc(CN(C)Cc2cc(C(C)C)c(C)cc2O)cc1F` [TCMDC-124597], the “% Inhibition” value is listed as -22.84%.
For the compound `CCC[C@@H]([C@@H](CC1CCCCC1)C(=O)N[C@@H](CCOC(=O)NCC)C(=O)Nc1nccs1)N(O)C=O` [TCMDC-138145], the “% Inhibition” value stood at 41.2%.
To `CCCCCC(C)C(C)c1cc(O)c2c(c1)OC(C)(C)CC2(O)c1ccnn1C` (stereo not shown) [TCMDC-131795] belongs -1.098%.
As to `Cc1nn(-c2cccc(Cl)c2)c2c1C(C(=O)c1ccc3c(c1)OCO3)CC(=O)N2` (stereo not shown) [TCMDC-124734], the “% Inhibition” value is 53.61%.
`Nc1nc(N)c2cc(CNc3ccc(Cl)c(Cl)c3)ccc2n1` [TCMDC-141974]: the “% Inhibition” value came out at -49.67%.
On to `CCOC(=O)c1c[nH]c2c(ccc3ccccc32)c1=O` [TCMDC-123857], for which the “% Inhibition” value was 33.13%.
With `CCCn1c(SCC(=O)Nc2cc(Cl)ccc2Cl)n[nH]c1=O` [TCMDC-123548], the “% Inhibition” value was -15.86%.
`CC(C)(C)CN1C(=O)C(c2ccccc2)(c2ccccc2)N=C1N` [TCMDC-136760]: the “% Inhibition” value is recorded as 24.92%.
As for `CCN1CCN(Cc2ccc(NC(=O)c3cc4ccc5cccnc5c4[nH]3)cc2)CC1` [TCMDC-125281], the “% Inhibition” value is given as 19.87%.
For `COc1ccc(O)c(C(=O)c2cc(C#N)c(=O)n(-c3ccc(Oc4ccccc4)cc3)c2)c1` [TCMDC-123628], the “% Inhibition” value is reported as -33.17%.
`FC(F)(F)COc1ccc2ccccc2c1CCNCCCCNCCc1c(OCC(F)(F)F)ccc2ccccc12` [TCMDC-137317]: the “% Inhibition” value was 103.9%.
As for `CC(=O)NC(c1cccs1)c1cc(Cl)c2cccnc2c1O` (stereo not shown) [TCMDC-125548], the “% Inhibition” value worked out at 90.83%.
In the case of `CC(Cc1ccc(OCc2ccc(CCN(C)C)cc2)cc1)NCCc1cccc(Cl)c1` (stereo not shown) [TCMDC-139644], the “% Inhibition” value stood at 101.3%.
Regarding `CCCc1c(C(=O)OCC)c2cc(O)ccc2n1-c1ccc(OC)cc1` [TCMDC-125126], the “% Inhibition” value is -66.75%.
